Activity calls are given as the source filed them. The calls were made as follows: active = hit-call score of the fitted dose curve at least 0.9, where 1 is the maximum; inactive = score below 0.9.

A short description of assay [1]: ATG_CRE_CIS: Attagene CIS-FACTORIAL HepG2 Assay for human cAMP Responsive Element (CRE) binding protein 3 (AID 2282926). The conditions noted are these: HepG2 CRE cis-reporter, Attagene multiplexed mRNA; actives raise or lower the signal. Summed up: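 Readout: fluorescently labelled reporter transcripts resolved by capillary electrophoresis after RT-PCR, taken 24 h post-dosing in transfected HepG2. Endogenous transcription factor activity drives each cis-element reporter; gain or loss of signal fitted relative to DMSO control.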

Assay [2] concerns the target CCAAT/enhancer-binding protein beta (Homo sapiens) (UniProt P17676). Put plainly: ATG_C_EBP_CIS: Attagene CIS-FACTORIAL HepG2 Assay for human CCAAT/Enhancer Binding Protein (C/EBP) beta (AID 2282927). The conditions noted are these: HepG2 Attagene cis-factorial transcription factor reporter; actives raise or lower the signal. The method, boiled down: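 Endogenous transcription factor activity in human liver HepG2 cells is inferred from induction of a CEBPB-linked reporter mRNA. Exposure lasts 24 h; activity is fitted in both directions relative to DMSO.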

Assay [3] in a line: ATG_CMV_CIS: Attagene CIS-FACTORIAL HepG2 Assay for human CMV (Internal Marker) (AID 2282928).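 Also: endpoint acts as a background internal control marker rather than a target.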 To be noted: HepG2 CMV promoter reporter, transcription factor profiling; actives raise or lower the signal. The method, boiled down: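 Readout: fluorescent reporter cDNA fragments separated by capillary electrophoresis after RT-PCR and HpaI cut. Cells: HepG2 carrying transfected cis-promoter reporter constructs, dosed 24 h. Endpoint serves as background internal-marker control, fit bidirectionally versus DMSO.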

Assay [4] is described as follows: ATG_DR4_LXR_CIS: Attagene CIS-FACTORIAL HepG2 Assay for human Liver X Receptor (LXR), DR4 submotif (AID 2282929). To be noted: HepG2 Attagene DR4 cis-reporter, mRNA transcription; actives raise or lower the signal. The method, boiled down: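 Measures endogenous transcription factor activity via a DR4-driven reporter transcript in human HepG2 cells. Compounds incubated 24 h; mRNA quantified by RT-PCR and capillary electrophoresis, analysed as gain or loss of signal versus DMSO.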

Assay [5] addresses Aryl hydrocarbon receptor (Homo sapiens) (UniProt P35869). The assay is described as follows: ATG_Ahr_CIS: Attagene CIS-FACTORIAL HepG2 Assay for human Aryl Hydrocarbon Receptor (Ahr) (AID 2282930). To be noted: HepG2 AhR cis-factorial reporter transcription; actives raise or lower the signal. The method, boiled down:
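Transient MRTU transfection of HepG2 → 24 h compound exposure → total RNA, oligo(dT) RT → PCR, 6-FAM extension, HpaI cut → CE fluorescence. DMSO = baseline; bidirectional curve fit.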

A short description of assay [6]: ATG_AP_1_CIS: Attagene CIS-FACTORIAL HepG2 Assay for human Activator Protein 1 (AP-1) (AID 2282931). To be noted: HepG2 Attagene cis-factorial AP-1 reporter mRNA; actives raise or lower the signal. The method, boiled down: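 Bidirectional concentration-response fitting against DMSO controls. Underlying signal: reporter mRNA from cis-promoter constructs in transiently transfected HepG2, measured after 24 h by RT-PCR and capillary electrophoresis.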

A short description of assay [7]: ATG_AP_2_CIS: Attagene CIS-FACTORIAL HepG2 Assay for human Activator Protein 2 (AP-2) (AID 2282932). The conditions noted are these: HepG2 AP-2 cis-reporter, Attagene transcription factor profiling; actives raise or lower the signal. The method, boiled down:
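Endogenous transcription factor activity is reported through transfected multiplex reporter constructs in HepG2, after 24 h of compound exposure. Transcripts were quantified by RT-PCR and capillary electrophoresis of fluorescent fragments. Bidirectional fit against DMSO.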

The nature of assay [8]: ATG_BRE_CIS: Attagene CIS-FACTORIAL HepG2 Assay for human Bone Morphogenetic Protein (BMP) Response Element (BRE) (AID 2282933). The conditions noted are these: HepG2 BMP response element reporter, Attagene transcription factor profiling; actives raise or lower the signal. The method, boiled down:
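HepG2 cells transiently transfected with multiplexed cis-element reporter units were dosed with chemical for 24 h. Reporter mRNA was measured by RT-PCR with fluorescent labelling, HpaI digestion and capillary electrophoresis; bidirectional fitting relative to DMSO.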

The target of assay [9] is Retinoic acid receptor alpha (Homo sapiens) (UniProt P10276). The assay is described as follows: ATG_DR5_RAR_CIS: Attagene CIS-FACTORIAL HepG2 Assay for human Retinoic Acid Receptor Alpha (RARE), DR5 submotif (AID 2282934). The conditions noted are these: HepG2 Attagene cis-factorial RARE DR5 reporter, mRNA; actives raise or lower the signal. The method, boiled down:
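Transient MRTU transfection of HepG2; 24 h compound treatment; TriZol RNA, oligo(dT) RT, PCR, FAM labelling, capillary electrophoresis. Bidirectional fit vs DMSO. Endogenous TF activity at DR5 RARE.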

The target in assay [10] is Transcription factor E2F1 (Homo sapiens) (UniProt Q01094). Put plainly: ATG_E2F_CIS: Attagene CIS-FACTORIAL HepG2 Assay for human E2F Transcription Factor 1 (AID 2282935). To be noted: HepG2 Attagene cis-reporter, E2F reporter RNA transcripts; actives raise or lower the signal. The method, boiled down:
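Gain or loss of reporter transcript, fitted against DMSO, reflects E2F1-driven transcription. Transiently transfected HepG2 dosed 24 h before RNA isolation. Quantified by fluorescent RT-PCR products separated by capillary electrophoresis.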

A short description of assay [11]: ATG_E_Box_CIS: Attagene CIS-FACTORIAL HepG2 Assay for human Enhancer Box (E-box) (AID 2282936). The conditions noted are these: HepG2 E-box cis-reporter transcription, actives raise or lower the signal. Summed up:
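E-box-driven reporter transcripts measured in transiently transfected HepG2 after 24 h exposure: RNA reverse-transcribed, PCR-amplified, fluorescently labelled, digested and resolved by capillary electrophoresis. Gain or loss relative to DMSO.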

Assay [12] can be described thus: ATG_M_61_CIS: Attagene CIS-FACTORIAL HepG2 Assay for M61 Transcription Factor (Internal Marker) (AID 2282937). To be noted: HepG2 Attagene CIS-FACTORIAL M61 internal marker reporter; actives raise or lower the signal. Summed up: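 Fluorescence from labelled cDNA fragments, separated by capillary electrophoresis, quantifies reporter induction. HepG2 cells bearing transiently transfected cis-promoter MRTUs were incubated with test chemical for 24 h; DMSO defined baseline for gain/loss fitting.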

The nature of assay [13]: ATG_EGR_CIS: Attagene CIS-FACTORIAL HepG2 Assay for human Early Growth Response 1 (EGR1) (AID 2282938). The conditions noted are these: HepG2 Attagene CIS-FACTORIAL EGR reporter mRNA; actives raise or lower the signal. Summed up:
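Cell-based multiplex transcription assay: HepG2 carrying transfected cis-element reporter units, 24 h chemical treatment. Fluorescence from capillary electrophoresis of RT-PCR products gives mRNA levels; fitting is bidirectional relative to DMSO.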

Assay [14] can be described thus: ATG_M_19_CIS: Attagene CIS-FACTORIAL HepG2 Assay for M19 Transcription Factor (Internal Marker) (AID 2282939). To be noted: HepG2 Attagene CIS-FACTORIAL M19 internal marker reporter; actives raise or lower the signal. The method, boiled down: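 HepG2 cells transiently transfected with cis-regulated multiple reporter transcription units were dosed for 24 h; reporter mRNA was quantified by RT-PCR, 6-FAM primer-extension labelling, HpaI digestion and capillary electrophoresis, with bidirectional fitting against DMSO baseline.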

The nature of assay [15]: ATG_Ets_CIS: Attagene CIS-FACTORIAL HepG2 Assay for human Erythroblast Transformation Specific (ETS) (AID 2282941). To be noted: HepG2 ETS cis-reporter transcription, actives raise or lower the signal. The method, boiled down: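 RT-PCR/capillary electrophoresis fluorescence read-out of reporter mRNA; HepG2 transient multi-reporter transfection; 24 h compound exposure; gain or loss of signal fitted bidirectionally relative to DMSO.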

In assay [16] the target is Hepatocyte nuclear factor 3-beta (Homo sapiens) (UniProt Q9Y261). Put plainly: ATG_FoxA2_CIS: Attagene CIS-FACTORIAL HepG2 Assay for human Forkhead box A2 (FOXA2) (AID 2282942). To be noted: HepG2 cis-reporter transcription factor activity, 24 h; actives raise or lower the signal. Summed up: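 In transiently transfected human HepG2 cells, promoter-driven reporter mRNA levels after 24 h chemical exposure are determined via RT-PCR with capillary electrophoresis. DMSO serves as baseline for bidirectional fitting.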

The nature of assay [17]: ATG_FoxO_CIS: Attagene CIS-FACTORIAL HepG2 Assay for human Forkhead box O (FoxO) (AID 2282943). The conditions noted are these: HepG2 Attagene cis-reporter, FoxO element, mRNA; actives raise or lower the signal. The method, boiled down: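 HepG2, transient MRTU transfection (cis element, endogenous TFs). Dose 24 h. TriZol RNA → oligo(dT) RT → PCR → 6-FAM primer extension → HpaI cut → CE. Gain/loss vs DMSO.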

Assay [18] is described as follows: ATG_GATA_CIS: Attagene CIS-FACTORIAL HepG2 Assay for human GATA Binding Protein (AID 2282944). To be noted: HepG2 GATA cis-element reporter, Attagene multiplex mRNA; actives raise or lower the signal. The method, boiled down:
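HepG2 cells transiently transfected with multiplexed cis-element reporter units reflecting endogenous transcription factor activity; reporter mRNA measured after 24 h dosing by RT-PCR, 6-FAM labeling, HpaI digestion and capillary electrophoresis. Bidirectional fitting versus DMSO baseline.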

Assay [19] is described as follows: ATG_GLI_CIS: Attagene CIS-FACTORIAL HepG2 Assay for human Zinc Finger Protein GLI1 (AID 2282945). The conditions noted are these: HepG2, Attagene cis-factorial reporter mRNA, GLI element; actives raise or lower the signal. The method, boiled down: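 Bidirectional curve fits relative to DMSO, using reporter mRNA levels from RT-PCR plus capillary electrophoresis. Cells were HepG2 transiently carrying cis-regulated reporter constructs, harvested 24 h after dosing.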

In assay [20] the target is Bile acid receptor (Homo sapiens) (UniProt Q96RI1). Put plainly: ATG_IR1_CIS: Attagene CIS-FACTORIAL HepG2 Assay for human Nuclear Receptor Subfamily 1 Group H Member 4 (NR1H4), IR1 submotif (AID 2282946). To be noted: IR1 reporter transcription, actives raise or lower the signal. Summed up:
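HepG2 cells transiently transfected with multiplexed cis-element reporter units read endogenous transcription factor activity. After 24 h compound exposure, reporter mRNA was quantified by RT-PCR, fluorescent labelling, HpaI digestion and capillary electrophoresis; bidirectional fitting versus DMSO baseline.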

Chain of Bile acid receptor (Homo sapiens) (Q96RI1 whole entry, looked up): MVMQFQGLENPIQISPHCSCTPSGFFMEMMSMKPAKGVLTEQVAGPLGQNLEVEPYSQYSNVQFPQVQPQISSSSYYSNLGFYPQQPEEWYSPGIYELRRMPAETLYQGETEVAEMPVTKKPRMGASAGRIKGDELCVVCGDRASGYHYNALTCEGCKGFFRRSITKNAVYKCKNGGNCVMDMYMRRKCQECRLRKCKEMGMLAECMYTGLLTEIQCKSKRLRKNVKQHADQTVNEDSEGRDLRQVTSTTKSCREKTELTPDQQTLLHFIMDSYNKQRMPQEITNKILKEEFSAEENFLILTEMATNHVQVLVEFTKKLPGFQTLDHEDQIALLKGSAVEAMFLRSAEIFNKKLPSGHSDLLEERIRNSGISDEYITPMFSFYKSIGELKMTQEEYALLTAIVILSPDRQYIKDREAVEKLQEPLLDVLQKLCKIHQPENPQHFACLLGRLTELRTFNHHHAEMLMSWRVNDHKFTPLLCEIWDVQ
Chain of Hepatocyte nuclear factor 3-beta (Homo sapiens) (Q9Y261 whole entry, looked up): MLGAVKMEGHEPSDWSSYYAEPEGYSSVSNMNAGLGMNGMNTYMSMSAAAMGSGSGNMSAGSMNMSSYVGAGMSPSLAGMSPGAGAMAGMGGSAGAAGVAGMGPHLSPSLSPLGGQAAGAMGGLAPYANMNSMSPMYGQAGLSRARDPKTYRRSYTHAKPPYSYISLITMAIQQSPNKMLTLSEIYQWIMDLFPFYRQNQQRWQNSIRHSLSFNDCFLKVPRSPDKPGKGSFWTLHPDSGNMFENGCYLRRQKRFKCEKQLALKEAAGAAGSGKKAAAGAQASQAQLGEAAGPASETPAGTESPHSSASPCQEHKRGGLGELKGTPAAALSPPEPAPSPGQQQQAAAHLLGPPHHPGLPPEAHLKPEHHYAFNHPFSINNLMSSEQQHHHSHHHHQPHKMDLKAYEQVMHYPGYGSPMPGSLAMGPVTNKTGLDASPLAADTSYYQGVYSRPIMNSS
Chain of Retinoic acid receptor alpha (Homo sapiens) (P10276 whole entry, looked up): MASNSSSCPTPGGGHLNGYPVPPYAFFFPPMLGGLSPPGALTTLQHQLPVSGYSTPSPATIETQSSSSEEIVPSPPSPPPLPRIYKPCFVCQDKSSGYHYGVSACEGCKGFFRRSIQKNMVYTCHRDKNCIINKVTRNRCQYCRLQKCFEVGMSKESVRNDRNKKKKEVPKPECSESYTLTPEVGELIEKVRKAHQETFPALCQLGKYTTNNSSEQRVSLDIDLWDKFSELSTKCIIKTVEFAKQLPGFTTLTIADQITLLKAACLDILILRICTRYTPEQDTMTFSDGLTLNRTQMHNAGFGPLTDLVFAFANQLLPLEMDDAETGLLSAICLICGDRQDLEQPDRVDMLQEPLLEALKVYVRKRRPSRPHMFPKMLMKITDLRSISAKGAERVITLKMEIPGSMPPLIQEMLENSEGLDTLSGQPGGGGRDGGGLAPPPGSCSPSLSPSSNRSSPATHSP
Chain of CCAAT/enhancer-binding protein beta (Homo sapiens) (P17676 whole entry, looked up): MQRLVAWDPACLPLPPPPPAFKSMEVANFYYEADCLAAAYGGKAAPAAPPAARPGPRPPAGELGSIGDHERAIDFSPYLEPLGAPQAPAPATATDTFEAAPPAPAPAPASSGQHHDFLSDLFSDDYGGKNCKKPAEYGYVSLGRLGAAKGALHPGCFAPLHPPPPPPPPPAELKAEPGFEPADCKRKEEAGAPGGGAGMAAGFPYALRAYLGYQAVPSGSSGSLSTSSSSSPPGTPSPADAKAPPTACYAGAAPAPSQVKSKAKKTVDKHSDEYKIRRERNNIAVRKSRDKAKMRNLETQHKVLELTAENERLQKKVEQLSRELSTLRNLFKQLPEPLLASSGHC
Chain of Aryl hydrocarbon receptor (Homo sapiens) (P35869 whole entry, looked up): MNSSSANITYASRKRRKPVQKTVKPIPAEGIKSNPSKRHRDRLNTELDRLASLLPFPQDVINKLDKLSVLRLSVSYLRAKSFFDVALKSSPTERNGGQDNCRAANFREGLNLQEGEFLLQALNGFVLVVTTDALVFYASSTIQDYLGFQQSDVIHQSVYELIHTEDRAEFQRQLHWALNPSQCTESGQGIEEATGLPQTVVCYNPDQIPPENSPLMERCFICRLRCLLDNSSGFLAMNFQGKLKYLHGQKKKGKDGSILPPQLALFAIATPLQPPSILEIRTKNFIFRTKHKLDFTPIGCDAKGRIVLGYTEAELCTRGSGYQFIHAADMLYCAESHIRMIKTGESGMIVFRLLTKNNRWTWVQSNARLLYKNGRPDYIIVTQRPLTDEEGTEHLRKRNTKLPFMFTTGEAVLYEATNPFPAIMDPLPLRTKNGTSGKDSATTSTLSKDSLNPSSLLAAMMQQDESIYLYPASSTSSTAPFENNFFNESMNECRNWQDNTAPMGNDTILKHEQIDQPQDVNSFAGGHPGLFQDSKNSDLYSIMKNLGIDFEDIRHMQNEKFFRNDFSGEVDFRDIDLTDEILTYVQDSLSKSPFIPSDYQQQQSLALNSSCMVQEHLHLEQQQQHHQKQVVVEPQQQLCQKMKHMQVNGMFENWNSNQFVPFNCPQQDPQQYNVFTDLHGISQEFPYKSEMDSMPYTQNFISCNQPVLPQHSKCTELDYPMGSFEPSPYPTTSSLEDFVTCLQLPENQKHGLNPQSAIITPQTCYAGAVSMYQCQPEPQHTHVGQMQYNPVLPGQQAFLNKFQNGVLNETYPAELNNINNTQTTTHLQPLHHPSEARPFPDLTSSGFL
Chain of Transcription factor E2F1 (Homo sapiens) (Q01094 whole entry, looked up): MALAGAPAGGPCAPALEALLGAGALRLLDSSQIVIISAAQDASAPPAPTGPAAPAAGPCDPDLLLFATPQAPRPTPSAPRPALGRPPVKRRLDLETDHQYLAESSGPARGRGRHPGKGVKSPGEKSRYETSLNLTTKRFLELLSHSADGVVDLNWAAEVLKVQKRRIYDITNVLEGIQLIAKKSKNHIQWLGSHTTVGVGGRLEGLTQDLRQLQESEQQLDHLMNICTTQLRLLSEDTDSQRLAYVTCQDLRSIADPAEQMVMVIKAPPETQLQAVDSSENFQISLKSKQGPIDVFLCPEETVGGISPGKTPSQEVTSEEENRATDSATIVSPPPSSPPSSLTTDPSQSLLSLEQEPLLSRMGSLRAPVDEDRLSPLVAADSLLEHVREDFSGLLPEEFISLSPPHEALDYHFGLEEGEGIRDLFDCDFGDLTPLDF

As for `COC(C)(C)CCCC(C)CC=O` (centres undefined), the compound was called inactive in assay [1], in assay [2], in assay [3], in assay [4], in assay [5] and in [6]. The call in assay [7], in assay [8], in [9], in assay [10], in assay [11] and in [12] was inactive. For the same compound, the compound was classed as inactive in [13], in [14], in assay [15], in assay [16], in assay [17] and in [18]. Also, the outcome in assay [19] and in assay [20] was inactive.

Consider `CCCC(O)C(O)CO` (centres undefined), for which the call in [1], in [2], in [3], in [4], in [6] and in [7] was inactive. The outcome in [8], in [9], in assay [10], in assay [11], in assay [12] and in assay [13] was inactive. Moreover, the result in assay [14], in assay [15], in [16], in assay [17], in assay [18] and in assay [19] was inactive. Further, the result in assay [20] was inactive. For the same compound, the AC50 in assay [5] is 0.16 µM (active).

In the case of `Cc1c(C2(c3cc(Br)c(O)c(Br)c3C)OS(=O)(=O)c3ccccc32)cc(Br)c(O)c1Br`, the call in [1], in [2], in assay [3], in [4], in assay [6] and in [7] was inactive. Moreover, the compound was classed as inactive in assay [8], in assay [9], in assay [10], in [11], in assay [12] and in assay [13]. Also, the result in assay [14], in assay [15], in [16], in [17], in [19] and in [20] was inactive. In addition, the half-maximal activity concentration (AC50) in assay [5] is 32.5 µM (active).

As usually defined, the AC50 is the concentration at which the activity in the assay is half-maximal.

For the origin of these results see PubChem BioAssay (EPA / NIEHS).
